Common to all, as to assay: NCI-60 one-dose screen, 48 h (100 = growth as untreated, 0 = no growth, -100 = all killed)
For assay [1], the system named is SR leukemia. The note with it: 10 µM unless noted.
Assay [2] has as its system RPMI-8226 leukemia. Particulars: 10 µM unless noted.
The test system of assay [3] is OVCAR-8 ovarian. The note with it: 10 µM unless noted.
The subject of assay [4] is OVCAR-5 ovarian. The note with it: 10 µM unless noted.
Assay [5] has as its system OVCAR-4 ovarian. Particulars: 10 µM unless noted.
In assay [6] the test system is SK-OV-3 ovarian. The note with it: 10 µM unless noted.
For assay [7], the system named is IGROV1 ovarian. Particulars: 10 µM unless noted.
Assay [8] has as its system OVCAR-3 ovarian. Particulars: 10 µM unless noted.
Assay [9] has as its system HS 578T breast. Particulars: 10 µM.
Assay [10] has as its system NCI/ADR-RES ovarian. Particulars: 10 µM unless noted.
The subject of assay [11] is T-47D breast. The note with it: 10 µM unless noted.
The subject of assay [12] is BT-549 breast. The note with it: 10 µM unless noted.
Assay [13] concerns MDA-MB-435 melanoma. Particulars: 10 µM unless noted.
Assay [14] concerns SW-620 colon. Particulars: 10 µM unless noted.
Assay [15] has as its system MCF7 breast. The note with it: 10 µM unless noted.
The subject of assay [16] is HCT-116 colon. The note with it: 10 µM unless noted.
For assay [17], the system named is HCC-2998 colon. Particulars: 10 µM unless noted.
The test system of assay [18] is KM12 colon. Particulars: 10 µM unless noted.

The results in this text go back to PubChem BioAssay (NCI).

About 83,000 compounds went through this panel and 20% of them were active in at least one assay; those are over-represented in the sample as a whole.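 The endpoint reported here, percent growth, reads 100 for growth as untreated, 0 for no net growth and -100 for all cells dead.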 A number with no mark means an inactive call. Active and inactive are the calls of the source. How the source made its calls: active means growth percent below 10; inactive means the rest.

Take `O=C(CN1CCN(c2ccccc2)CC1)N1CCN(c2nnc(-c3ccc(Cl)cc3)c(-c3ccc(Cl)cc3)n2)CC1`: the growth in assay [1] is 23.1%; in assay [2] it was -39.6% (active); in [3] it was 68%; in [4], 111%; in [5], 45.5%; in [6] it was 103%. Besides, the growth in [7] was 50.7%; in [8], 64.3%; in assay [9], 77.5%; in [10], 60.4%; in assay [11], 36.1%; in [12], 46.2%. Besides, the growth was 48.2% in [13]; 68.8% in [14]; 33% in assay [15]; 25% in [16]; 62.4% in [17]; 46.1% in assay [18].
For the compound `Cc1ccc(S(=O)(=O)NC(CCC(=O)Nc2ccc(Cl)cc2)C(=O)Nc2ccc(Cl)cc2)cc1` (configuration not stated), the growth in [1] is -18.2% (active); in assay [2], 13.5%; in assay [3], 39.2%; in assay [4], 67.8%; in assay [5], 26.3%; in assay [6] it was 26.2%. Moreover, the growth in [7] is 34.6%; in assay [8] it was 7.96% (active); in assay [9], 29.8%; in assay [10] it was 39.6%; in [11], 16.5%; in assay [12], 27.3%. Further, the growth is 38.4% in assay [13]; 31.1% in assay [14]; 30% in assay [15]; 23.8% in [16]; 23.5% in [17]; 12.8% in [18].
Take `CN(C)CCOc1nc2c3ccncc3cc(-c3cccc(Cl)c3)c2c2cnccc12`: the growth is -27.7% (active) in assay [1]; 9% (active) in assay [2]; 18.2% in assay [3]; 58.8% in [4]; 33.5% in [5]; 46.8% in assay [6]. Also, the growth in [7] was 28.9%; in [8] it was 45.6%; in assay [9], 54.3%; in assay [10] it was 15.4%; in assay [11] it was 38.7%; in [12] it was 52.6%. Also, the growth is 30% in assay [13]; 27.4% in [14]; 12.5% in [15]; 11.4% in [16]; 45% in assay [17]; 31.8% in assay [18].
`N#Cc1nc(-c2cccc(Br)c2)cc(-c2ccc(Nc3nc(N4CCCCC4)nc(N4CCCCC4)n3)cc2)c1N`: the growth in assay [1] is 11.9%; in assay [2] it was -0.0335% (active); in [3] it was 12.2%; in [4], 9.23% (active); in [5] it was -53.8% (active); in assay [6], 87.4%. For the same compound, the growth was -45.4% (active) in assay [7]; -76.6% (active) in assay [8]; 6.14% (active) in [9]; 24.3% in assay [10]; -52.6% (active) in assay [11]; -69.5% (active) in assay [12]. Moreover, the growth in assay [13] is -91.7% (active); in assay [14] it was -42.3% (active); in assay [15], 6.98% (active); in [16], -60.4% (active); in [17] it was 18.2%; in assay [18], -1.24% (active).
With `CC(C)[C@H](CN)NC[C@H](C)NS(=O)(=O)c1ccc(C(C)(C)C)cc1`, the growth in [1] was 110%; in assay [2], 90.4%; in assay [3] it was 97.5%; in [4] it was 106%; in assay [5] it was 87.5%; in [6], 105%. For the same compound, the growth in assay [7] is 97%; in assay [8], 103%; in assay [9], 87.9%; in [10], 104%; in [11], 80.5%; in [12] it was 81.2%. Moreover, the growth in assay [13] is 99.7%; in assay [14] it was 94.2%; in assay [15] it was 90.2%; in assay [16], 86.2%; in [17] it was 105%; in assay [18], 101%.
On to `Cc1ccccc1CNc1ncnc2[nH]ncc12`, for which the growth is 60.9% in assay [1]; 88.5% in assay [2]; 59.7% in assay [3]; 89.6% in assay [4]; 78% in assay [5]; 100% in assay [6]. In addition, the growth is -19.4% (active) in assay [7]; 117% in assay [8]; 165% in assay [9]; 106% in assay [10]; 96.9% in [11]; 105% in assay [12]. For the same compound, the growth in assay [13] is 90.3%; in assay [14] it was 114%; in [15], 104%; in [16] it was 100%; in assay [17] it was 105%; in assay [18], 112%.
In the case of `COc1ccc(/C=C2\CCCC3=C2N=C2SC(C)=NN2C3c2ccc(OC)c(OC)c2)cc1OC` (configuration not stated), the growth in [1] is 14.3%; in [2] it was -24.9% (active); in assay [3] it was -4.14% (active); in assay [4], 26.5%; in assay [5] it was 41.4%; in assay [6] it was 62.8%. The growth in assay [7] is 30.4%; in assay [8], 23.8%; in [9], 86.2%; in assay [10], 17.7%; in assay [11], 48.3%; in [12], 33.9%. Further, the growth in assay [13] is 11.6%; in assay [14] it was 27.3%; in assay [15], 19.3%; in assay [16] it was -28.1% (active); in assay [17], 30.5%; in assay [18], 15.5%.
`Cc1ccc(NC(=O)c2nc(S(C)=O)oc2-c2ccc(F)cc2)cc1Nc1nccc(-c2cccnc2)n1` (configuration not stated): the growth in [1] was -14.7% (active); in assay [2] it was 5.05% (active); in [3], 37.9%; in [4], 112%; in assay [5] it was 108%; in assay [6], 90.3%. Further, the growth is 33.1% in [7]; 18.8% in assay [8]; 82% in assay [9]; 95.9% in assay [10]; 40% in [11]; 26.9% in assay [12]. The growth in assay [13] is 82.5%; in assay [14], 8.58% (active); in assay [15] it was 50.7%; in [16], -53.3% (active); in [17], 97.5%; in assay [18], 50.1%.
Consider `c1ccc(-c2[nH]c3ccccc3c2-c2ccccc2)cc1`, for which the growth was 88.6% in assay [1]; 32.6% in assay [2]; 92% in assay [3]; 91.8% in [4]; 78% in assay [5]; 95% in assay [6]. Further, the growth in assay [7] was 120%; in assay [8], 96.1%; in [9], 106%; in assay [10] it was 95.7%; in assay [11], 66.1%; in assay [12] it was 110%. For the same compound, the growth was 84.6% in [13]; 88.3% in assay [14]; 94.9% in assay [15]; 81.2% in [16]; 114% in assay [17]; 92.4% in assay [18].
